Test results as given in PubChem BioAssay (NCI).
Values joined by “and” are separate entries in the source; they are usually repeats but may differ in a detail not shown here. Equal values may be shown once. About 83,000 compounds went through this panel and 20% of them were active in at least one assay; those are over-represented in the sample as a whole.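 Cell lines were cultured in 96-well plates, exposed to a single compound concentration, and assessed for percent growth 48 hours later.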 Active and inactive are the calls of the source. How the source made its calls: active means growth percent below 10; inactive means the rest.

What follows are molecules tested on MCF7 breast (assay: NCI-60 one-dose screen, 48 h (100 = growth as untreated, 0 = no growth, -100 = all killed)). Settings: 10 µM unless noted.

Question: For `Cc1ccc(OC2CC(n3cnc4ncnc(Cl)c43)OC2Oc2ccc(C)cc2)cc1` (stereo not drawn), which growth is on record?
Answer: 8.44% [100 µM] (active) and -95.4% [100 µM] (active)

Question: Which growth does the source give for `Cc1ccc(/C=N/Nc2cnccn2)s1` here?
Answer: 14.7% [100 µM] (inactive) and 4.18% [100 µM] (active)

Question: With `Cc1ccc(/C=N/Nc2nc3ccccc3s2)s1` as the molecule, how does the growth read?
Answer: 2.03% [100 µM] (active) and 4.5% [100 µM] (active)

Question: How did the growth turn out when `C=C1C(=O)O[C@H]2C[C@@]3(C)[C@H](O)CCC(=C)[C@@H]3[C@@H](OC(C)=O)[C@H]12` was run?
Answer: -83.4% [100 µM] (active) and -77.4% [100 µM] (active)

Question: For `N/N=C(\C(=O)Nc1ccc([N+](=O)[O-])cc1)C(C1=Nc2cc([N+](=O)[O-])ccc2NC1)[N+](=O)[O-]` (stereo not drawn), which growth is on record?
Answer: 45.9% [100 µM] (inactive) and 33.8% [100 µM] (inactive)

Question: For `CC(=O)c1ccc(NC(=O)/C(CC(=O)/C=C/c2ccccc2)=N/NC(N)=S)cc1`, which growth is on record?
Answer: 52.9% [100 µM] (inactive) and 4.14% [100 µM] (active)

Question: With `CC1OC(Oc2c(-c3cc(O)c(O)c(O)c3)oc3cc(O)cc(O)c3c2=O)C(O)C(O)C1O` (stereo not drawn) as the molecule, how does the growth read?
Answer: 77.9% [100 µM] (inactive) and -43.3% [100 µM] (active)

Question: How did the growth turn out when `CC1CC(=O)N(N(C)C)C2(C#N)C(=O)N=C(N)C12C#N` (stereo not drawn) was run?
Answer: -67.7% [100 µM] (active) and -64.1% [100 µM] (active)

Question: How did the growth turn out when `COc1cc(-c2nc(SC)nc3c2CCc2ccccc2-3)cc(OC)c1OC` was run?
Answer: 19.3% [100 µM] (inactive) and 8.46% [100 µM] (active)

Question: `C/C(O)=C/c1nc2sc(C)c(C)c2c(=O)s1` was tested. Which growth did it give?
Answer: 10.6% [100 µM] (inactive) and 6.54% [100 µM] (active)

Question: Which growth does the source give for `O=C(NC1=NC2C=CC([N+](=O)[O-])=CC2S1)C(=O)Nn1c(=S)[nH]c2ccccc2c1=O` (stereo not drawn) here?
Answer: 52.7% [100 µM] (inactive) and 8.91% [100 µM] (active)

Question: For `CCCCCCCCCC(O)CC(=O)c1c(O)cccc1O` (stereo not drawn), which growth is on record?
Answer: -63.9% [100 µM] (active) and -46.7% [100 µM] (active)

Question: `CC1C2(C)OC(=N)C(C#N)(C(c3cccc([N+](=O)[O-])c3)O2)C1(C#N)C#N` (stereo not drawn) was tested. Which growth did it give?
Answer: 98.4% [100 µM] (inactive)

Question: How did the growth turn out when `Cc1ccc2c(sc(-c3ccc4c(c3)sc(-c3ccc5c(c3)sc(-c3ccc(N(C)C)cc3)[n+]5C)[n+]4C)[n+]2C)c1S(=O)(=O)O` (tested in a mixture with another compound) was run?
Answer: 35.5% [100 µM] (inactive) and -81.2% [100 µM] (active)

Question: How did the growth turn out when `C=C1C(=O)OC2CC(C)C3(O)CCC(=O)C3(C)CC12` (stereo not drawn) was run?
Answer: 13.7% [100 µM] (inactive) and 3.19% [100 µM] (active)

Question: With `COC(=O)/C(=N\NC(=S)NN)C(C(=O)OC)C(=O)C(=O)Nc1cccc(C(F)(F)F)c1` (stereo not drawn) as the molecule, how does the growth read?
Answer: 63.8% [100 µM] (inactive) and 8.67% [100 µM] (active)

Question: Which growth does the source give for `CC1OC23CCCCC2C(C#N)(C#N)C1(C#N)C(=N)O3` (stereo not drawn) here?
Answer: -34% [100 µM] (active)

Question: For `C=CCNC1=C2C[C@@H](C)C[C@@H](OC)[C@@H](OC(=O)CCCN)[C@H](C)/C=C(\C)[C@@H](OC(N)=O)[C@H](OC)/C=C\C=C(/C)C(=O)NC(=CC1=O)C2=O`, which growth is on record?
Answer: -82% [100 µM] (active) and -94.9% [100 µM] (active)

Question: `COC(=O)C(C(=O)C(=O)Nc1c(C)cccc1C(C)(C)C)c1nc2ccc(Cl)cc2[nH]c1=O` (stereo not drawn) was tested. Which growth did it give?
Answer: 69.9% [100 µM] (inactive) and 60.9% [100 µM] (inactive)

Question: With `N#Cc1c(N)oc(-c2cccc([N+](=O)[O-])c2)c1C#N` as the molecule, how does the growth read?
Answer: 12.3% [100 µM] (inactive) and -50% [100 µM] (active)

Question: Which growth does the source give for `C[C@@H]1CC[C@H]2C(C)(C)[C@H]3C[C@@]12CC[C@@]3(C)O` here?
Answer: 93.1% [100 µM] (inactive) and -100% [100 µM] (active)

Question: For `Cc1ccc(NC2=N/C(=C/c3ccccc3)C(Cl)=N2)cc1`, which growth is on record?
Answer: 71.3% [100 µM] (inactive) and 75.4% [100 µM] (inactive)

Question: For `COC(=O)C(Cc1nc2ccccc2[nH]c1=O)C(=O)C(=O)Nc1cc(C(F)(F)F)ccc1Cl` (stereo not drawn), which growth is on record?
Answer: -91.8% [100 µM] (active) and 0% [100 µM] (active)
